# Experimental data as given in the supplement of paper PMC7411054.
# Where a name gives a salt, the structure may show the parent alone.
# Test system: A549-TUBA1B-RELA
# Experiment: lowest phenotypically active concentration; higher = less potent
# Settings: treatment time: 24 h
# Outline: (§1)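 After 24 h at 0.3, 1, 3 or 9 µM, with four wells per treatment, fifteen gene-edited A549, HepG2 and WPMY1 reporter lines carrying BFP, GFP and RFP/FusionRed were imaged live. Each well's live-cell features were expressed relative to solvent control wells. Deviation required ≥3 of 4 wells past the 95th percentile of control Euclidean distances, and reproducibility a median replicate Pearson correlation over the 95th percentile of non-replicates. Phenotypic activity rested on both.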
row,SMILES,lowest phenotypically active concentration [µM]
1,N#Cc1c(C2CCNCC2)cc(-c2c(O)cccc2OCC2CC2)nc1N,9
2,C=CC(=O)Nc1cccc(Nc2nc(Nc3ccc(OCCOC)cc3)ncc2F)c1,9
3,COc1cc(N2CCC(N3CCN(C)CC3)CC2)ccc1Nc1ncnc(Nc2ccccc2S(=O)(=O)C(C)C)n1,9
4,Fc1ccccc1CNCc1ccc(-c2ccnc3[nH]ccc23)cc1 [OXA 06 dihydrochloride],1
5,C[C@H]1COCCN1c1cc(C2(S(=O)(=O)C3CC3)CC2)nc(-c2ccc(NC(=S)NCCO)cc2)n1,≤ 0.3

# Test system: HepG2-ACTB-RAB5A
# Experiment: as above
# Settings: treatment time: 24 h
# Outline: as §1
row,SMILES,lowest phenotypically active concentration [µM]
1,Nc1nc(Cl)nc2c1ncn2[C@@H]1O[C@H](CO)[C@@H](O)[C@@H]1F [clofarabine],≤ 0.3
2,Cc1nc(Nc2ncc(C(=O)Nc3c(C)cccc3Cl)s2)cc(N2CCN(CCO)CC2)n1 [dasatinib],≤ 0.3
3,O=C(NCc1cccc(O)c1)Nc1nc(-c2ccncc2)cs1 [RKI 1447 dihydrochloride],≤ 0.3
4,CC(C)n1nc(-c2cc3cc(O)ccc3[nH]2)c2c(N)ncnc21,1
5,COc1ccc(-c2ccc3ncc4c(c3c2)n(-c2ccc(N3CCNCC3)c(C(F)(F)F)c2)c(=O)n4C)cn1,≤ 0.3
6,CC(C)(C)c1cnc(CSc2cnc(NC(=O)C3CCNCC3)s2)o1,≤ 0.3
7,O=C(O)c1ccc(Nc2ncc3c(n2)-c2ccc(Cl)cc2C(c2c(F)cccc2F)=NC3)cc1,≤ 0.3
8,COc1ccc(S(=O)(=O)N(C(C)=O)c2ccccc2/C=C/c2cc[n+]([O-])cc2)cc1,3
9,CC(C)(C)Nc1nc(Nc2ccc(C(N)=O)cc2)cc(N)c1C#N,3
10,Nc1cccc(-c2cc3c(Oc4cccc(O)c4)ncnc3[nH]2)c1,1
11,c1ccc2c(c1)Cc1c(Nc3ccc4c(c3)OCCO4)n[nH]c1-2,3
12,Cc1c(NC(=O)OC[C@@H]2COCCN2)cn2ncnc(Nc3ccc4c(cnn4Cc4cccc(F)c4)c3)c12,3
13,CCC(=O)N1CCN(c2ccc(-n3c(=O)ccc4cnc5ccc(-c6cnc7ccccc7c6)cc5c43)cc2C(F)(F)F)CC1 [Torin 1],≤ 0.3
14,COc1c(Nc2cc(C)[nH]n2)nc(Sc2ccc(S(=O)(=O)Cc3cccc([N+](=O)[O-])c3F)cc2F)nc1N1CCOCC1 [Centrinone],9
15,COc1cc2c(NC3CCN(C(C)C)CC3)nc(N3CCC(F)(F)CC3)nc2cc1OCCCN1CCCC1,≤ 0.3
16,CC(=O)c1c(C)c2cnc(Nc3ccc(N4CCNCC4)cn3)nc2n(C2CCCC2)c1=O,≤ 0.3
17,CN1c2ccccc2C(=O)N2CCc3c([nH]c4ccccc34)[C@H]21 [Evodiamine],1
18,CO[C@H]1C=CC=C(C)C(=O)NC2=CC(=O)C(NCCN(C)C)=C(C[C@@H](C)C[C@H](OC)[C@H](O)[C@@H](C)C=C(C)[C@@H]1OC(N)=O)C2=O [17-DMAG hydrochloride],≤ 0.3
19,Cc1noc(C)c1-c1cc(O)cc(C(O)c2ccccc2)c1 (centres undefined),3
20,O=C(Nc1ccc(-c2ccnc(Nc3ccc(N4CCOCC4)cc3)n2)cc1)[C@@H]1CCCN1,3

row,SMILES,lowest phenotypically active concentration [µM]
1,NC1(C(=O)N[C@@H](CCO)c2ccc(Cl)cc2)CCN(c2ncnc3[nH]ccc23)CC1,3
2,NC(=O)Nc1cc(-c2cccc(F)c2)sc1C(=O)N[C@H]1CCCNC1 [AZD 7762 hydrochloride],≤ 0.3
3,COc1cc2nc(-c3cc(F)ccc3O)nc(N[C@@H]3CNC[C@H]3C(C)(C)O)c2cc1OC,1
4,Cc1c[nH]c2nccc(Oc3c(F)cc(Nc4cc(Cl)nc(N)n4)cc3F)c12,≤ 0.3
5,C[C@H]1[C@H]2CC[C@H]3[C@@H]4CC=C5C[C@@H](N(C)C)CC[C@]5(C)[C@H]4CC[C@]23CN1C [Conessine],9
6,CON(C)C(=O)N1N=C(c2cc(F)ccc2F)S[C@@]1(CCCN)c1ccccc1 [ARRY 520 trifluoroacetate],≤ 0.3
7,CC[C@H](CO)Nc1nc(NCc2ccc(-c3ccccn3)cc2)c2ncn(C(C)C)c2n1,≤ 0.3
8,Oc1cccc(-c2nc(N3CCOCC3)c3oc4ncccc4c3n2)c1 [PI 103 hydrochloride],≤ 0.3
9,COc1cc(/C=C/c2ccc(OC)cc2OC)cc(OC)c1,3
10,COc1cc2c(cc1-c1c(C)noc1C)ncc1[nH]c(=O)n([C@H](C)c3ccccn3)c12 [I-BET 151 dihydrochloride],1
11,COc1cccc(-c2cc(F)ccc2[C@H]2Cc3nc(N)nc(C)c3C(=O)N2)n1,≤ 0.3
12,COc1cc(C(=O)NC2CCN(C)CC2)c(F)cc1Nc1ncc2c(n1)N(C1CCCC1)CC(F)(F)C(=O)N2C [TAK 960 hydrochloride],≤ 0.3
13,CC[C@]1(O)C[C@@H]2CN(CCc3c([nH]c4ccccc34)[C@@](C(=O)OC)(c3cc4c(cc3OC)N(C=O)[C@H]3[C@@](O)(C(=O)OC)[C@H](OC(C)=O)[C@]5(CC)C=CCN6CC[C@]43[C@@H]65)C2)C1 [vincristine],≤ 0.3
14,OC[C@H]1O[C@@H](n2cnc3c(NCc4ccco4)ncnc32)[C@H](O)[C@@H]1O [Kinetin riboside],1
15,N#Cc1c(C2CCNCC2)cc(-c2c(O)cccc2OCC2CC2)nc1N,9
16,C=CC(=O)Nc1cccc(Nc2nc(Nc3ccc(OCCOC)cc3)ncc2F)c1,3
17,COc1cc(N2CCC(N3CCN(C)CC3)CC2)ccc1Nc1ncnc(Nc2ccccc2S(=O)(=O)C(C)C)n1,9
18,Fc1ccccc1CNCc1ccc(-c2ccnc3[nH]ccc23)cc1 [OXA 06 dihydrochloride],1
19,C[C@H]1COCCN1c1cc(C2(S(=O)(=O)C3CC3)CC2)nc(-c2ccc(NC(=S)NCCO)cc2)n1,≤ 0.3
